Measurements reported in the supplement of paper PMC6555819.

Legend:
Assay in all cases: PBM binding z-score (relative to random genomic background probes); higher = stronger binding; sequences stand for … in GC…GCGATTGACAGCGTAGAATGAAGG
[1] = test system: FXR:RXRa (NR concentration 270 nM, RXRa partner concentration 90 nM)
How it was run: (§1)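 Scanned fluorescence from custom Agilent 4×180K protein-binding microarrays was regression-normalized. Binding z-scores use random background probes as reference. Ligand-free nuclear receptor dimers were incubated on the arrays for 1 h and detected with antibodies against each partner (one per run).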

[2] = test system: LXRa:RXRa (NR concentration 270 nM, RXRa partner concentration 90 nM)
How it was run: as §1

[3] = test system: LXRa homodimer (NR concentration 270 nM)
How it was run: as §1

[4] = test system: LXRb:RXRa (NR concentration 270 nM, RXRa partner concentration 90 nM)
How it was run: as §1

[5] = test system: LXRb homodimer (NR concentration 270 nM)
How it was run: as §1

[6] = test system: PPARa:RXRa (NR concentration 270 nM, RXRa partner concentration 90 nM)
How it was run: as §1

[7] = test system: PPARg:RXRa (NR concentration 180 nM, RXRa partner concentration 90 nM)
How it was run: as §1

[8] = test system: PPARg:RXRa 270nM:90nM, anti-RXR (NR concentration 270 nM, RXRa partner concentration 90 nM)
How it was run: as §1

[9] = test system: PPARg:RXRa 30nM:10nM, anti-RXR (NR concentration 30 nM, RXRa partner concentration 10 nM)
How it was run: as §1

[10] = test system: PPARg:RXRa 90nM:30nM, anti-RXR (NR concentration 90 nM, RXRa partner concentration 30 nM)
How it was run: as §1

[11] = test system: PPARg:RXRa DBDmut IVT, anti-RXR (DBD mutation: RXRa K156A/R161A, NR concentration 270 nM, RXRa partner concentration 90 nM)
How it was run: as §1

[12] = test system: PPARg:RXRa IVT, anti-PPARg (NR concentration 270 nM, RXRa partner concentration 90 nM)
How it was run: as §1

[13] = test system: PPARg DBDmut:RXRa IVT, anti-PPARg (DBD mutation: PPARg1 K132A/R137A, NR concentration 270 nM, RXRa partner concentration 90 nM)
How it was run: as §1

[14] = test system: PPARg DBDmut IVT, anti-PPARg (DBD mutation: PPARg1 K132A/R137A, NR concentration 270 nM)
How it was run: as §1

[15] = test system: PPARg homodimer (NR concentration 180 nM)
How it was run: as §1

[16] = test system: PXR:RXRa (NR concentration 270 nM, RXRa partner concentration 90 nM)
How it was run: as §1

[17] = test system: PXR homodimer (NR concentration 270 nM)
How it was run: as §1

[18] = test system: RARa:RXR (NR concentration 270 nM, RXRa partner concentration 90 nM)
How it was run: as §1

[19] = test system: RARa homodimer (NR concentration 270 nM)
How it was run: as §1

[20] = test system: RARb:RXRa (NR concentration 270 nM, RXRa partner concentration 90 nM)
How it was run: as §1

Sequence	PBM binding z-score [1]	PBM binding z-score [2]	PBM binding z-score [3]	PBM binding z-score [4]	PBM binding z-score [5]	PBM binding z-score [6]	PBM binding z-score [7]	PBM binding z-score [8]	PBM binding z-score [9]	PBM binding z-score [10]	PBM binding z-score [11]	PBM binding z-score [12]	PBM binding z-score [13]	PBM binding z-score [14]	PBM binding z-score [15]	PBM binding z-score [16]	PBM binding z-score [17]	PBM binding z-score [18]	PBM binding z-score [19]	PBM binding z-score [20]
GTACCAAGGTGAACAGGTCGTTGATGAGTAGGCG	0.658	0.647	-0.308	0.422	-0.997	2.34	1.64	1.88	0.3	1.02	1.79	3	-0.0563	-0.667	0.811	0.437	-0.13	1.38	-0.00415	2.09
CGTCCAAGGTCAACGTCAGTGAAAGAGACTCGAA	7.13	5.39	0.128	4.19	0.597	5.64	5.37	5.51	1.61	4.17	3.75	3.71	0.344	-0.9	2.39	3.66	0.793	4.09	1.2	5.37
ATCGAAAGGTCGACGGTGAGTATACCCACCCGAA	4.38	3.44	0.131	2.47	0.548	4.12	2.45	3.09	1.17	2.63	-0.188	1.6	0.9	0.777	1.58	2.43	-0.256	3.22	0.352	3.8
TCTTGTAGATCAGTAGAGGTTAAGAAAGTGCGCT	0.847	3.26	0.497	1.64	-0.181	1.44	-0.271	1.56	2.48	2.12	1.74	0.609	1.08	0.665	0.247	2.93	-0.0152	1.63	0.74	0.882
CTACCAAGTTGAACAAGGTCGTTGATTACTATTC	1.16	1.41	0.853	1.91	0.134	1.73	0.0728	0.171	0.12	0.362	0.743	0.688	0.967	0.704	1.45	2.65	4.18	1.96	1.44	1.29
GCTTACCGGTCAAAGGTTATAGCATGAATAGAAT	4.43	4.56	1.49	3.6	0.218	5.47	8.77	7.56	6.87	8.38	1.07	3.62	1.01	0.383	1.71	3.63	0.0899	5.64	0.15	3.59
CCTTACGGGTCACTGACAGGTTCTAGCATTTGGA	4.75	3.1	0.00693	2.9	0.128	4.77	3.89	4.02	1.11	2.83	3.31	3.38	0.541	-0.487	1.98	2.71	-0.239	3.46	0.459	3.63
CTCGAAAGGTCGTGCTCAGGTGAGGATACCAAAC	5.21	3.76	0.268	3.22	-0.12	4.86	2.79	4.04	0.853	2.43	0.783	1.73	-0.368	0.176	1.74	3.15	0.182	3.92	0.325	3.94
GCTCTTAGTTGAAAGGGCAACCGAATGATTCTCG	0.354	0.538	0.194	0.812	-0.185	1.77	0.987	2.26	0.632	1.71	0.37	0.474	0.11	-0.335	0.85	0.654	-0.0314	1.47	-0.318	2.08
ATCTCTAGGTAAGACTCAGTTCAGTTAAGAACGC	0.593	0.555	0.553	0.321	1.02	0.229	0.0463	0.424	0.445	0.237	2.13	1.36	0.719	0.801	1.1	1.11	1.83	0.499	1.6	0.431
CAACCTAGGTCACAGAGGTCAAAGTCCGTGCGTA	7.56	6.89	7.7	6.74	2.06	6.1	7.27	6.89	3.63	6.19	5.47	5.9	0.378	-0.0572	6.18	6.95	12.5	7.87	2.8	5.39
GCAGACAGGGGAAACGCAGGTAACTCAGGGTGGC	-0.526	-0.555	-0.616	-0.597	-1.27	-0.505	0.299	-0.604	-1.01	-0.89	-0.682	-0.536	0.0572	-0.175	-1.42	-0.626	-0.571	-0.366	-1.03	-0.337
TCGAGTAGGTTAGTCGGGGCGTTCAGCCAACATA	-0.0524	-0.272	-0.481	-0.0286	-1.19	0.148	-0.893	0.268	0.61	0.186	1.73	0.976	-0.368	-0.973	-0.66	-0.237	-0.771	-0.294	-0.96	0.0731
CGAACTAGGTCATCCGGGACAGTGAATACATTGA	4.46	2.66	0.565	2.05	0.166	5.08	8.08	6.28	3.97	5.8	8.35	8.45	3.68	1.68	1.84	1.8	0.618	2.4	0.0887	4.09
CCTCGGAAGACAACAGGAGGTCAGAGCTGCCAGA	0.802	1.66	1.65	1.31	-0.201	1.62	0.36	0.247	-0.599	-0.387	-0.389	-0.416	-0.399	-1.87	1.38	1.62	0.458	2.01	0.559	1.81
TCGATTAGTTGATTAGGGCAACCGAAACAGCGGA	-1.31	-0.186	-0.313	0.118	-0.308	0.322	0.147	1.25	2.88	2.19	1.68	1.02	-0.465	0.363	0.609	0.11	-0.141	0.208	0.0713	0.744
TCGAGTAGGTTAGTCGGGGCATGCAGCCAACATA	-0.0547	0.104	-0.427	0.0747	-0.894	0.523	0.2	0.809	0.702	0.884	2.41	2.26	0.028	-1.65	-0.293	-0.00662	-0.418	0.207	-0.677	0.512
GATACAGGGTCAGCTAGAGACCAGAGTATGGAAA	4.21	2.28	-0.37	2.36	-0.416	4.54	3.4	3.33	0.781	2.29	1.1	2.34	0.401	-0.539	1.14	1.89	0.00163	2.98	0.39	3.53
CTCGAAAGGTCGGTTGAGGGGAGTATACGGATAA	2.57	1.35	-0.151	1.35	0.377	2.39	0.359	0.861	-0.0851	0.567	-0.0517	0.459	0.19	0.356	0.859	1.51	-0.0252	1.79	-0.0195	3.02
CGTCCAAGGTCAAGGCTAGGTCAGTGAAAGCATT	7.26	5.52	1.5	4.11	-0.26	5.33	4.97	5.35	1.61	4.01	3.68	4.19	-0.104	-0.338	5.83	5.03	1.42	6.19	1.29	5.43
CCGGCTGGGGCAAGGTTACCATAACGCACAGCCA	0.218	0.386	-0.338	0.353	-1.36	1.09	1.04	0.822	-0.299	0.627	-0.429	0.466	-1	-1.85	0.0716	0.337	-0.654	0.922	-0.728	1.64
TAACCTAGGTCATGGGCCAGTATACCACGCGAAC	5.24	4.78	1.74	3.44	0.868	4.78	5.73	5.21	2.54	4.41	4.06	5.09	1.44	0.97	2.68	2.19	0.195	3.44	1.11	4.08
ATATGTAAGTTACATCCGGGTCATTCAGGCTATG	1.87	2.38	0.923	2.19	0.757	2.83	1.41	1.44	0.868	1.01	1.5	2.35	1.58	1.58	1.11	3.02	2.6	2.96	0.872	1.72
ATACCAAGGTGATCGTGAGGTCGATGATACTAAC	1.46	0.961	0.482	0.993	-0.149	1.34	0.934	0.585	0.169	0.24	0.508	1.52	0.609	0.528	0.828	1.91	0.391	1.9	0.262	1.55
CCTGCTAGGTCATGGTCGGCTAATCTACAGTATG	3.56	2.8	-0.0293	1.91	-0.492	3.56	2.32	2.78	0.716	1.99	4.22	3.41	0.753	-0.172	1.51	1.41	-0.226	2.46	-0.276	3.93
CGTCCAAGGTCAGAGAGATCAGTGAATGCCGAGT	4.93	2.88	0.0283	2.25	0.0679	3.73	2.1	2.59	0.164	1.22	2.6	2.11	0.0329	-0.28	1.89	2.74	0.829	3.01	-0.15	4.62
GATACAGGGTTAAGGCCAGAGTACGCGTATTGAT	1.24	0.758	-0.124	0.741	-0.621	2.23	1.45	1.5	0.167	0.884	0.369	1.16	0.272	-0.564	0.996	0.615	0.108	1.28	0.426	1.7
CCTAACGGGTCACGAGGTTATAGCACGACGAGCG	6.1	4.05	0.263	3.54	-0.146	5.76	6.41	5.88	2.76	4.48	3.39	4.94	1.47	0.866	2.3	4.45	0.408	5.55	1.42	4.27
GGAACGAGGGCATTCGAGATGATAGCATGGCGAT	0.866	0.444	-0.191	-0.035	-0.591	1.38	1.36	0.68	0.253	0.521	2.56	2.34	-0.145	-0.476	-0.199	0.623	0.0214	0.232	-0.236	1.72
